Out of some 5,400 compounds screened, about 190 (3.5%) showed an effect of 50% or more. The sample as a whole holds a higher share of strong results than the screen did. Residues, ends and D or L forms follow the SMILES beside them. *: point of attachment. NHCH2CH2OH = OCCN*; For = O=C*
Tested on: Vero-E6
Assay: primary screen, phospholipidosis by LipidTOX staining; higher = more effect of the substance
Conditions: 10 µM
Outline: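 Single-concentration screen at 10 μM, with DMSO 0.1 v/v % and amiodarone 10 μM as controls. Read-out is LipidTOX Red phospholipid staining, which tolerates aldehyde fixation, in Vero-E6 cells.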

| Compound | result_ITMP [%] |
| --- | --- |
| O=C(O[C@H]1CN2CCC1CC2)N(Cc1cc(F)c(F)c(F)c1)c1cccc(F)c1 | 71.4 |
| c1ccc(CNCc2ccc(CN3CCCNCCNCCCNCC3)cc2)nc1 | -2 |
| Cc1ccc(OC[C@@H](O)[C@H](C)NC(C)C)c2c1CCC2 (racemic) | 10.4 |
| COc1ccc(CCN(C)CCCOc2ccc(S(=O)(=O)c3c(C(C)C)c4ccccc4n3C)cc2)cc1OC | 84.7 |
| C[C@@H]1CN(CCCn2c3ccccc3c3ccccc32)C[C@H](C)N1 | 99.9 |
| C[C@H](CCC(=O)NCCS(=O)(=O)O)[C@H]1CC[C@H]2[C@@H]3[C@@H](O)C[C@@H]4C[C@H](O)CC[C@]4(C)[C@H]3CC[C@]12C | 3.34 |
| C[C@@H]1CCC[C@H](C)N1NC(=O)c1ccc(Cl)c(S(N)(=O)=O)c1 | 3.56 |
| CO[C@H]1CC[C@H](N(c2cc(C3=CCCCC3)sc2C(=O)[O-])C(=O)[C@H]2CC[C@H](C)CC2)CC1 | -0.87 |
| CC(C)CC(NC(=O)C(C)NC(=O)CNC(=O)C(NC=O)C(C)C)C(=O)NC(C)C(=O)NC(C(=O)NC(C(=O)NC(C(=O)NC(Cc1c[nH]c2ccccc12)C(=O)NC(CC(C)C)C(=O)NC(Cc1c[nH]c2ccccc12)C(=O)NC(CC(C)C)C(=O)NC(Cc1c[nH]c2ccccc12)C(=O)NC(CC(C)C)C(=O)NC(Cc1c[nH]c2ccccc12)C(=O)NCCO)C(C)C)C(C)C)C(C)C (stereo not shown) (For-VGALAVVVWLWLWLW-NHCH2CH2OH; configuration not given here) | -8.15 |
| O=c1[nH]c2ccccc2c(=O)n1CCCN1CCN(c2ccccc2)CC1 | -3.31 |
| O=C1CN(/N=C/c2ccc(-c3ccc([N+](=O)[O-])cc3)o2)C(=O)[N-]1 | -3.77 |
| N[C@H]1CC[C@H](N[C@@H]2C[C@H]2c2ccccc2)CC1 | 65.7 |
| CNC(=O)[C@@H](c1ccccc1)N1CCc2cc(OC)c(OC)cc2[C@@H]1CCc1ccc(C(F)(F)F)cc1 | 1.25 |
| Cc1ccc(Oc2ccccc2-c2csc(NC3=NCCCN3)n2)c(C)c1 | 6.61 |
| CN[C@H](CC(C)C)C(=O)NC1C(=O)N[C@@H](CC(N)=O)C(=O)N[C@H]2C(=O)NC3C(=O)N[C@H](C(=O)N[C@@H](C(=O)O)c4cc(O)cc(O)c4-c4cc3ccc4O)[C@H](O)c3ccc(c(Cl)c3)Oc3cc2cc(c3O[C@@H]2OC(CO)[C@@H](O)[C@H](O)[C@H]2O[C@H]2C[C@](C)(N)[C@H](O)[C@H](C)O2)Oc2ccc(cc2Cl)[C@H]1O (stereo partly shown) | -7.09 |
| COC(=O)[C@]12CCC(C)(C)C[C@H]1[C@H]1C(=O)C=C3[C@@]4(C)C=C(C#N)C(=O)C(C)(C)[C@@H]4CC[C@@]3(C)[C@]1(C)CC2 | -10.9 |
| CCCCCN(C)CCC(O)(P(=O)([O-])O)P(=O)(O)O | 3.23 |
| Clc1ccccc1CNC[C@H]1CC[C@H](CNCc2ccccc2Cl)CC1 | 111 |
| C[C@]12CC[C@H](O)C[C@H]1CC[C@@H]1[C@@H]2CC[C@]2(C)[C@@](O)(c3ccoc3)CC[C@]12O | -7.29 |
| c1ccc(CNc2ncnc3nc[nH]c23)cc1 | -8.79 |
| CCC1=C[C@@H]2C[N@](C1)Cc1c([nH]c3ccccc13)[C@@](C(=O)OC)(c1cc3c(cc1OC)N(C)[C@H]1[C@@](O)(C(=O)OC)[C@H](OC(C)=O)[C@]4(CC)C=CCN5CC[C@]31[C@@H]54)C2 | 7.31 |
| O=C(NN1C(=O)[C@@H]2[C@@H]3C=C[C@@H]([C@H]4C[C@@H]34)[C@@H]2C1=O)c1ccc(C(F)(F)F)cc1 | -0.89 |
| CC[C@]12C=CCN3CC[C@@]4(c5cc([C@@]6(C(=O)OC)C[C@H]7C[C@@H](C(C)(F)F)CN(Cc8c6[nH]c6ccccc86)C7)c(OC)cc5N(C)[C@H]4[C@@](O)(C(=O)OC)[C@@H]1OC(C)=O)[C@@H]32 | 49.7 |
| CC(=O)C(=O)[O-] | -8.52 |

| Compound | result_ITMP [%] |
| --- | --- |
| CO[C@H]1O[C@@H]2O[C@@]3(C)CC[C@H]4[C@H](C)CC[C@@H]([C@H]1C)[C@@]24OO3 | -0.98 |
| CN(C)CCNc1nc2cc(O)ccc2c2c1C(=O)c1ccccc1-2 | 76.7 |
| CN(C)CCCn1cc(C2=C(c3c[nH]c4ccccc34)C(=O)NC2=O)c2ccccc21 | -0.11 |
| Cc1cccn2c(=O)c(-c3nn[n-]n3)cnc12 | -2.44 |
| C[C@]12CC[C@H](O)C[C@H]1CC[C@@H]1[C@@H]2CC[C@]2(C)[C@@H](c3ccc(=O)oc3)C[C@H]3O[C@]132 | -2.23 |
| O=C(O)c1ccc2[nH]cc(CCCCN3CC=C(c4ccccc4)CC3)c2c1 | -12.5 |
| O=C(c1ccc(F)c(F)c1Nc1ccc(I)cc1F)N1CC(O)([C@@H]2CCCCN2)C1 | 78.8 |
| CC[C@H](/C=C/[C@@H](C)[C@H]1CC[C@H]2[C@@H]3CC=C4C[C@@H](O)CC[C@]4(C)[C@H]3CC[C@]12C)C(C)C | -2.7 |
| Oc1ccnc(S)n1 | -2.88 |
| N#CN/C(=N\c1ccncc1)NCCCCCCOc1ccc(Cl)cc1 | 0.38 |
| Cc1ccc(C(=O)N(CCCN)[C@@H](c2oc3cc(Cl)ccc3c(=O)c2Cc2ccccc2)C(C)C)cc1 | 92.7 |
| CC(C)N1CCN(c2ccc(C(=O)c3c(-c4ccc(O)cc4)sc4cc(O)ccc34)cc2)CC1 | -7.16 |
| CCCC(=O)[O-] | -6.95 |
| CC(C)Cc1ccc(C(C)C(=O)O)cc1 (stereo not shown) [R4A_0001344_001 / SPE_M64062803] | -5.52 |
| CC(CN(C)C)CN1c2ccccc2Sc2ccc(C#N)cc21 (stereo not shown) | 42.4 |
| O=c1[nH]c2ccccc2n1CCCN1CCN(C(c2ccccc2)c2ccccc2)CC1 | 26.4 |
| Cc1nnc(SCC2=C(C(=O)[O-])N3C(=O)[C@@H](NC(=O)Cn4cnnn4)[C@H]3SC2)s1 | -0.51 |
| CC(C)(C)/[N+]([O-])=C/c1ccc(S(=O)(=O)[O-])cc1S(=O)(=O)[O-] | -0.44 |
| O=S(=O)(OC[C@H]1O[C@@](COS(=O)(=O)[O][Al]([OH])[OH])(O[C@H]2O[C@H](COS(=O)(=O)[O][Al]([OH])[OH])[C@@H](OS(=O)(=O)[O][Al]([OH])[OH])[C@H](OS(=O)(=O)[O][Al]([OH])[OH])[C@H]2OS(=O)(=O)[O][Al]([OH])[OH])[C@@H](OS(=O)(=O)[O][Al]([OH])[OH])[C@@H]1OS(=O)(=O)[O][Al]([OH])[OH])[O][Al]([OH])[OH] | 6.9 |
| C=CCn1c(=O)c2cnc(Nc3ccc(N4CCN(C)CC4)cc3)nc2n1-c1cccc(C(C)(C)O)n1 | 32.4 |
| C[C@H](Nc1ncnc2[nH]cnc12)c1cc2ccc(F)cc2nc1-c1ccccn1 [R4A_0002240_001 / SPE_K21077415] | -0.96 |
| Cc1ccc(C(=O)c2ccc(CC(=O)[O-])n2C)cc1 | -3.18 |
| Cc1ncc(-c2csc(NC(=N)N)n2)[nH]1 | -2.01 |
| CC(=O)N[C@H]1[C@H]([C@H](O)[C@H](O)CO)OC(C(=O)O)=C[C@@H]1NC(=N)N | -15.8 |

| Compound | result_ITMP [%] |
| --- | --- |
| CCCCc1oc2ccccc2c1C(=O)c1cc(I)c(OCCN(CC)CC)c(I)c1 | 55.1 |
| c1ccc2c(Cc3c[nH]c4ccccc34)c[nH]c2c1 | -4.8 |
| CCOc1ccc(S(=O)(=O)[O-])c2cccnc12 | -2.55 |
| COc1ccc2cc1Oc1ccc(cc1)C[C@H]1c3cc(c(OC)cc3CCN1C)Oc1c(OC)c(OC)cc3c1[C@H](C2)N(C)CC3 | 17.4 |
| CO/N=C(\C(=O)N[C@@H]1C(=O)N2C(C(=O)[O-])=C(COC(N)=O)CS[C@H]12)c1ccco1 | -1.04 |
| CC(C)C[C@H](NC(=O)CNC(=O)[C@H](Cc1ccc(O)cc1)NC(=O)[C@H](CO)NC(=O)[C@H](Cc1c[nH]c2ccccc12)NC(=O)[C@H](Cc1c[nH]cn1)NC(=O)[C@@H]1CCC(=O)N1)C(=O)N[C@@H](CCCNC(=N)N)C(=O)N1CCC[C@H]1C(=O)NCC(N)=O | 1.23 |
| CCn1c(=O)[nH]c2ccccc21 | -2.45 |
| CN1CCCN(C(c2ccccc2)c2ccc(Cl)cc2)CC1 (stereo not shown) | 82.5 |
| CCOC(=O)Nc1ccc2c(c1)N(C(=O)CCN1CCOCC1)c1ccccc1S2 | -8.3 |
| CC1(C)[C@H]2CC[C@@]1(C)[C@H](O)[C@@H]2O | -3.19 |
| COc1cc(C(=O)NC2CCN(C)CC2)c(F)cc1Nc1ncc2c(n1)N(C1CCCC1)CC(F)(F)C(=O)N2C | 69.4 |
| O=C([O-])c1nc(=O)[nH]c(=O)[nH]1 | -2.23 |
| Cc1ccc2nc(N)nc(O)c2c1Sc1ccncc1 | 3.27 |
| c1ccc(Oc2nc(NC3CCCCC3)c3nc[nH]c3n2)cc1 | -2.48 |
| O=C([O-])CCC(=O)OC[C@H](NC(=O)C(Cl)Cl)C(O)c1ccc([N+](=O)[O-])cc1 (stereo partly shown) | 1.81 |
| Cc1ccc(NC(=O)c2ccc(CN3CCN(C)CC3)cc2)cc1Nc1nc(-c2cccnc2)cs1 | 54 |
| CCN(CCO)CCCC(C)Nc1ccnc2cc(Cl)ccc12 (stereo not shown) | 1.54 |
| CCOc1cc(N2CCC(O)CC2)ccc1Nc1ncc2c(n1)N(C)c1ccccc1C(=O)N2C | 4.79 |
| CC1CCC(O)C/C1=C\C=C1/CCCC2(C)C1CCC2C(C)/C=C/C(C)C(C)C (stereo not shown) | 0.34 |
| O=C(NO)c1ccc(O)c(O)c1 | -2.75 |
| CCn1c2ccccc2c2cc(CNC)ccc21 | 73.3 |
| O=C(CN1C2=NCCN2c2ccccc21)c1ccc(-c2ccccc2)cc1 | 53.9 |
